Only some compounds are listed: those with a hit (about 2.8% of all), similar ones and a draw of the others.
POLB inh – inhibitors of human DNA polymerase beta; Potency, µM (series often up to 114 µM), without a hit: at the top dose activity change, negative = inhibition, usual class: inhibitors; actives 1.3% (n = 340,000); Pol beta primer extension/strand displacement, fluorescence kinetic; AID 485314; further: potency means the concentration at half of the fitted maximal effect; on the % scale 0 is the no-effect control and ±100 the full control effect
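10 nM enzyme + cpd, 15 min RT; start with substrate 50 nM final; read 0 min and after 10 min RT. Corrected, normalized data; 4-parameter Hill curve fit.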
Pol kappa inh-1 – inhibitors of human DNA polymerase kappa. Potency, µM (series often up to 107 µM), without a hit: at the top dose activity, negative = inhibition, most hits filed as inhibitors. actives 0.53% (n = 400,000). purified Pol kappa, fluorescent DNA synthesis assay, 10 min. AID 588579; further: potency means the concentration at half of the fitted maximal effect; on the % scale 0 is the no-effect control and ±100 the full control effect
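Fluorescent qHTS in 1536-well format: enzyme (10 nM) and compound sat 15 min at room temperature before 50 nM substrate (final) was added. Signal taken at 0 and 10 min; no-enzyme buffer wells were negative controls.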
PI5P4K alpha inh – PI5P4K alpha (human) kinase inhibition | P48426 | PI5P4Kalpha enzyme, ADP-Glo luminescence, 60 min; hits give low values | max response, % | actives 1.2% (n = 330,000) | AID 652105; active means max response of -50% or lower; inconclusive means between -30% and -50%; inactive means -30% or higher; further: value at the top dose of about 77 µM; on the % scale 0 is the no-effect control and ±100 the full control effect
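Enzyme plus substrate dispensed, test compounds pinned in, then ATP (5 microM final) added. After 60 min at RT, ADP-Glo reagent 1 for 45 min and reagent 2 for 30 min preceded luminescence imaging.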
Pol eta inh-1 – DNA polymerase eta (human) inhibition; recombinant Pol eta, fluorescent DNA replication assay; Potency, µM (highest dose often 114 µM), for the others: at the top dose activity change, negative = inhibition, most hits filed as inhibitors; actives 1.2% (n = 390,000); further: potency means the concentration at half of the fitted maximal effect; on the % scale 0 is the no-effect control and ±100 the full control effect
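Fluorescent replication assay: 50 nM final substrate added after a 15 min room-temperature compound preincubation with 10 nM enzyme. Signal taken at 0 min and again at 10 min.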
FEN1 inhibitor – inhibitors of human flap endonuclease 1. Recombinant FEN1 flap cleavage, fluorescence, 15 min. P39748. AID 588795. Potency, µM (doses to about 114 µM), for the others: at the highest dose activity change, negative = inhibition, most hits filed as inhibitors. actives 0.35% (n = 390,000); further: potency means the concentration at half of the fitted maximal effect; on the % scale 0 is the no-effect control and ±100 the full control effect; nearly all actives have a fitted effect of over 65% in size
Target sequence (P39748 whole entry, looked up): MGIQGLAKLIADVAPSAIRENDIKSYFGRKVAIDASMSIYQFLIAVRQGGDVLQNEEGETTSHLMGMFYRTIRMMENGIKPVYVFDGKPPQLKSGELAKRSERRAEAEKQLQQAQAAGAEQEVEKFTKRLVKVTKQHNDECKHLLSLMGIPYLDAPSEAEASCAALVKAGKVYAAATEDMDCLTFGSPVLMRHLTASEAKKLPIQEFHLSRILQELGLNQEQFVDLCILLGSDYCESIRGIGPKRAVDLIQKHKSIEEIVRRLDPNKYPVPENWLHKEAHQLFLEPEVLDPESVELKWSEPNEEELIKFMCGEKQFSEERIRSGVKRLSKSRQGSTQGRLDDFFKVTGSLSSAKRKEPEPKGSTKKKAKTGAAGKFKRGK
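Nuclease activity of 10 nM FEN1 was measured after 15 min of room-temperature exposure to titrated compounds, by adding 50 nM flap substrate and reading plates at 0 and 15 min.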
POLI inh – blocks human DNA polymerase iota activity. Q9UNA4. Pol iota fluorescent replication assay, 10 min. Potency, µM (top dose mostly 115 µM), for inactives: top-dose activity, negative = inhibition, actives largely listed as inhibitors. actives 1% (n = 390,000). AID 588590; further: potency means the concentration at half of the fitted maximal effect
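Pol iota at 10 nM preincubated 15 min with compounds at room temperature; reaction started with fluorescent substrate, 50 nM final. Fluorescence read kinetically at 0 and 10 min; buffer-only wells as negative control.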
Pol kappa inh-2 – Pol kappa (human) inhibition, cherry-pick confirmation | shares compounds with Pol eta inh-1 | purified Pol-kappa, fluorescent strand-displacement substrate | Potency, µM, hits mostly inhibitors | actives 76% (n = 920); further: potency means the concentration at half of the fitted maximal effect
Pol eta inh-2 – confirmation of human DNA polymerase eta inhibitors; Potency, µM, most hits filed as inhibitors; actives 64% (n = 2,600); Pol eta primer extension, TAMRA/BHQ fluorescence, 10 min; shares compounds with Pol eta inh-1; further: potency means the concentration at half of the fitted maximal effect
An asterisk follows results filed as active; ? = inconclusive; . = no result shown; [ ] = another dose, or the depositor's remark. Unless noted, the call rests on the fitted dose curve; in most records, active means well fitted curve in the direction sought with a large enough effect; inconclusive means small, poorly fitted or top-dose-only effect, or another doubt; inactive means no such curve, though single readings can be large; an effect the other way counts as inactive or inconclusive.

SMILES	POLB inh	Pol kappa inh-1	PI5P4K alpha inh	Pol eta inh-1	FEN1 inhibitor	POLI inh	Pol eta inh-2	others
COc1ccc(C(=O)NCC(c2ccc(N(C)C)cc2)N2CCc3ccccc32)cc1OC (stereo unspecified)	1%	-6%[60.1 µM]	.	-8%	-15%	-10%	.
CC1(C)OC(=O)C(=Cc2ccc(-c3ccc(Cl)c(C(=O)O)c3)o2)C(=O)O1	?	40µM*	?	10µM*	?	?	27*
CCN(CC)c1ccc(/C=C2\C(=O)c3ccc(C(=O)O)cc3C2=O)cc1	40µM*	?	-70*	7.9µM*	40µM*	?	27*
COc1ccc(-n2c(=O)c(CCc3ccccc3)nc3cncnc32)cc1	.	-5%[60.1 µM]	.	.	.	.	.
CC1=NN(c2ccc(Cl)c(C(=O)O)c2)C(=O)/C1=C\c1ccc(-c2ccc(C(=O)O)cc2)o1	16µM*	?	-17	13µM*	?	?	?	Pol kappa inh-2=15*
O=C1NC(c2ccc(Cl)c([N+](=O)[O-])c2)Nc2ccccc21 (stereo unspecified)	-10%	-13%	4	-12%	13%	-28%	.
Cc1cc(/C=C2\SC(=S)NC2=O)c(C)n1-c1cccc(O)c1	45µM*	-18%	-68*	35µM*	-30%	?	?
CN(Cc1ccco1)C(=O)c1ccc2c(c1)N(Cc1ccccc1F)C(=O)c1ccccc1S2	-3%	-23%[60.1 µM]	.	-11%	-5%	?	.
CC(=O)Nc1ccc(-c2nnc3n(Cc4ccc(C)cc4)c(=O)c4ccccc4n23)cc1	0%	-40%	.	-15%	0%	8%	.
CC(/C=C/c1ccco1)=N/NC(=O)Cc1cccs1	22µM*	?	-52*	18µM*	-13%	32µM*	?
COC(=O)c1cc(COc2ccc3c4c(c(=O)oc3c2)CCCC4)c(C)o1	-1%	-3%	.	-9%	10%	-12%	.
C#CCOCCOCCOCCNc1nc(N2CCN(C(=O)[C@H](Cc3cc4ccccc4[nH]3)n3cc([C@@H](N)Cc4ccc(O)cc4)nn3)CC2)nc(N2CCN(C(=O)[C@H](Cc3cc4ccccc4[nH]3)n3cc([C@@H](N)CC(C)C)nn3)CC2)n1	-3%	1%	?	6%	?	?	.
C(=Nc1ccc(/C=C/c2ccnc3ccccc23)cc1)c1ccco1	.	2%	.	.	0%	18%	.
S=c1[nH]nc(-c2cc(-c3ccco3)[nH]n2)n1-c1ccccc1Cl	?	?	-57*	32µM*	?	?	?
CC(C)C(CC(=O)NCc1ccco1)c1ccco1 (stereo unspecified)	?	?	-13	18µM*	-5%	?	?
COc1ccc(NC(=O)c2c[nH]n3c(=O)cc(C4CCN(C(=O)OC(C)(C)C)CC4)nc23)cc1Cl	-3%	-7%	2	89µM*	?	23%	85*	Pol kappa inh-2=75*
CC(=O)C(=Cc1ccc(C(=O)O)cc1)C(C)=O	?	?	-6	40µM*	8%	?	?
CCc1cc(C(=O)Nc2ccc(S(=O)(=O)NC3=NCCCCC3)cc2)sc1C	.	50µM*	?	56µM*	-19%	22µM*	?
N#CCc1ccc(NC(=O)/C=C/c2ccc([N+](=O)[O-])o2)cc1	?	?	-59*	20µM*	4%	45µM*	?
O=C(O)CCCN1C(=O)C2C3C=CC(C2C1=O)C1C(=O)N(CCCC(=O)O)C(=O)C31 (stereo unspecified)	14%	-10%	-1	-11%	-2%	70%	.
NC(=S)N/N=C/c1ccc(-c2cc(Cl)cc(Cl)c2)o1	82%	-1%	?	-18%	-3%	16%	.
Cc1cccc(OCC(=O)Nc2nnc(S(=O)(=O)N3CCc4ccccc43)s2)c1	18%	?	.	89µM*	1%	?	?
COc1ccccc1CNC(=O)COC(=O)c1cc(C)oc1C	0%	-15%	2	-1%	16%	10%	.
O=C(COC(=O)Cc1ccc(S(=O)(=O)N2CCOCC2)s1)NCCc1ccccc1	22µM*	?	.	79µM*	1%	?	?
COc1ccc(NC(=O)CSc2ccc3nc(-c4ccccc4)cn3n2)c(OC)c1	5%	-3%[60.1 µM]	.	?	-4%	?	.
SMILES	POLB inh	Pol kappa inh-1	PI5P4K alpha inh	Pol eta inh-1	FEN1 inhibitor	POLI inh	Pol eta inh-2	others
O=C(Nc1ccc2nc3n(c(=O)c2c1)CCCCC3)c1c(F)ccc([N+](=O)[O-])c1F	15%	8%	-7	16µM*	-18%	?	48*
C#Cc1ccc([C@@H]2C=C(C(=O)O)O[C@H](OCC)[C@H]2CCCO)cc1	.	50µM*	0	7.9µM*	-8%	?	30*	Pol kappa inh-2=4.7*
O=C(NCCC1=CCCCC1)c1ccc2c(c1)ncn2-c1cccc(Cl)c1	-1%	0%[60.1 µM]	.	-7%	-3%	27%	.
COc1cc2ccc(=O)oc2cc1O	.	16%	3	-8%	22%	5%	.
Cc1ccc(/C=N/Nc2ccc(C(=O)O)cc2)s1	?	-26%	-23	40µM*	-10%	?	48*	Pol kappa inh-2=?
Cc1nn(CC(=O)NC2C(=O)N3C(C(=O)O)=C(CSc4nnnn4C)CSC23)cc1Br (stereo unspecified)	32µM*	-19%	1	?	9%	-26%	76*
CC(/C=C1\SC(=S)N(NS(=O)(=O)c2ccc(C)cc2)C1=O)=C\c1ccccc1	40µM*	-14%	?	40µM*	?	?	?
O=C1CC(N2CCC(c3nc4ccccc4o3)CC2)C(=O)N1 (stereo unspecified)	1%	6%	0	-15%	-6%	8%	.
CCOC(=O)Cc1csc(-n2sc3ccccc3c2=O)n1	?	-28%	-107*	40µM*	?	-17%	?
COc1cc(/C=C/c2nc3ccccc3nc2/C=C/c2cc(OC)c(OC)c(OC)c2)cc(OC)c1OC	.	-19%	.	.	-4%	25%	.

High-throughput results: PubChem, National Center for Advancing Translational Sciences (NCATS)
